Results on 40 molecules are retold here after PubChem BioAssay AID1963321 (National Center for Advancing Translational Sciences (NCATS), 2024).

The structures appear in SMILES notation. Records with an inconclusive call do not appear. Where a call stands in place of a potency, no number is given. Values without a mark were called inactive. Calls of active or inactive are those of the source. Calls come from the whole dose curve.

The assay has as its target cAMP-dependent protein kinase catalytic subunit alpha (Homo sapiens) (UniProt P17612). The experiment in a line: Protein Kinase A (PKA-HiBiT) enzymatic inhibition screen - Functional assay. The note with it: luminescence; series mostly up to 57.5 µM. An excerpt: National Center for Advancing Translational Sciences (NCATS),
National Institute of Health (NIH), Maryland
Discovery and optimization of novel protein-binding ligands underlies many of the methods and applications of biology, drug discovery, clinical diagnostics, and environmental toxicology. Assays for detecting the interaction of, for example, a molecule with a macromolecular target also referred to here as the target of interest (TOI) is dependent on a compatible output technology. Depending on the nature and knowledge surrounding the TOI, whether a receptor, enzyme, regulatory subunit or scaffold, or a sequence-defined nucleic acid folded into a complex tertiary structure, assay strategies can vary widely.
Here we exploit ligand-biased changes in the structural dynamics of the target protein to control reporter alpha complementation allowing a non-competitive, non-functional, non-separation measure of ligand-target interaction.
Using a chemical library of >1,200 compounds enriched for scaffolds known to be associated with the inhibition of firefly luciferase (FLuc) activity (PubChem AIDs 2309) we first illustrate and compare the Structural Dynamics Response (SDR) assay vs. the standard functional FLuc enzyme assay (2). Secondly, we show the specificity and sensitivity of the SDR for the Abelson tyrosine kinase (ABL1) compared to the serine/threonine protein kinase A, using an enriched chemical library of 128 compounds selected, in part, for activity annotated with ABL1 kinase activity using the Pharos database (3).
(1) A. S. Dixon et al., NanoLuc Complementation Reporter Optimized for Accurate Measurement of Protein Interactions in Cells. ACS Chem Biol 11, 400-408 (2016).
Chemistry & Biology, 19, 1060 - 1072 (2012).
(3) K. J. Kelleher et al., Pharos 2023: an integrated resource for the understudied human proteome. Nucleic Acids Res 51, D1405-D1416 (2023).
PROTOCOL TABLE (as described by Inglese J, Shamu CE and Guy RK. 2007)
SEQUENCE No. (e.g., 1, 2, 3, etc.); […] (e.g., C. elegans, Compounds, Incubation, Read, etc.); VALUE and DESCRIPTION.
1. Reagent. Dispense 4 uL PKA-N-HiBiT enzyme per well at a final enzyme concentration of 10 nM in buffer with 87.5 uM ATP (functional assay) into columns 2-48 of four replicate Greiner 1536-well white,solid bottom high base, medium plates per assay. Dispense respective buffer without enzyme at 4 uL/well in column 1 of assay plates using BioRaptr 2.
2. Compounds. Library compounds added at 23 nL/well by pin transfer. DMSO neutral control and H-89 positive control added at 25 nL/well, transfer by Mosquito dispenser.
3. Incubation. Incubate enzyme and compounds at room temperature for 30 min, protect from light.
4. Reagent. (Functional assay) Transfer 25 nL of kemptide peptide substrate to each well of four replicate kinase assay plates with Mosquito dispenser.
5. Incubation. (Functional assay) Kinase Enzyme incubated with peptide substrate for 3 h at room temperature, protected from light.
6. Reagent. (Functional assay) Add 4 uL/well of Kinase-Glo Plus reagent (Promega) to kinase activity assay plates.
7. Detector. (Functional assay) Luminescence measured using CCD-based camera (ViewLux) with settings as follows: Exposure, 1 sec; Gain, High; Speed, Slow; Binning, 2X.
Inglese J, Shamu CE and Guy RK, Reporting data from high throughput screening of small molecule libraries, Nature Chemical Biology, 2007, 3(8): 438-441. doi.org/10.1038/nchembio0807-438.
Background: The HiBiT peptide binds its large partner to form an active luciferase.
`CN1CCN(CCOc2cc(OC3CCOCC3)c3c(Nc4c(Cl)ccc5c4OCO5)ncnc3c2)CC1`: the Potency entry was “inactive”.

On to `CC(C)(C)n1nc(-c2cccc3ccccc23)c2c(N)ncnc21`, for which the Potency result is “inactive”.

For `c1ccc(-c2oc3ncnc(NC[C@@H]4CCCO4)c3c2-c2ccccc2)cc1`, the Potency entry is “inactive”.

In the case of `C=CC(=O)Nc1cccc(Oc2nc(Nc3ccc(N4CCN(C)CC4)cc3OC)ncc2Cl)c1`, the Potency result was “inactive”.

As to `Cc1ccc(C(=O)Nc2ccc(CN3CCN(C)CC3)c(C(F)(F)F)c2)cc1C#Cc1cnc2[nH]ncc2c1`, the Potency result was “inactive”.

On to `N#Cc1ccc2ncnc(NCCc3ccccc3)c2c1`, for which the Potency entry is “inactive”.

As for `c1ccc2c(-c3cnn4cc(-c5ccc(N6CCNCC6)cc5)cnc34)ccnc2c1`, the activity change, negative = inhibition was 8.42% [at 6.37 µM].

Regarding `COc1cc2ncnc(Nc3ccc(F)c(Cl)c3)c2cc1OCCCN1CCOCC1`, the Potency result is “inactive”.

On to `O=C(Nc1ccc(OC(F)(F)F)cc1)c1sccc1NCc1ccnc2ccccc12`, for which the Potency result was “inactive”.

On to `Nc1nc(Nc2ccc(S(N)(=O)=O)cc2)n(C(=S)Nc2c(F)cccc2F)n1`, for which the Potency entry was “inactive”.

On to `COc1ccc(CNC(=O)Nc2ncc([N+](=O)[O-])s2)cc1`, for which the Potency entry was “inactive”.

Consider `CC(C)(NS(=O)(=O)c1ccc2c(Cl)cnc(N=C(N)N)c2c1)C(=O)O`, for which the Potency entry is “inactive”.

Regarding `CC(C)n1nc(-c2cc3cc(O)ccc3[nH]2)c2c(N)ncnc21`, the Potency result was “inactive”.

For `Cc1cc(-c2cc(O)ccc2Cl)cc2nnc(Nc3ccc(OCCN4CCCC4)cc3)nc12`, the Potency entry was “inactive”.

On to `Cc1cc(C)c(/C=C2\C(=O)Nc3ccccc32)[nH]1`, for which the Potency entry is “inactive”.

Take `C[C@@H]1CN(CC(=O)Nc2ccc3c(c2)Cc2cccc(-c4cc(=O)cc(N5CCOCC5)o4)c2S3)C[C@H](C)O1`: the Potency result is “inactive”.

In the case of `COc1cc2c(Oc3ccc4[nH]c(C)cc4c3F)ncnc2cc1OCCCN1CCCC1`, the Potency result is “inactive”.

With `Cc1cccc(C)c1-n1c(=O)c2cnc(Nc3ccc(N4CCN(C)CC4)cc3)nc2n2c3ccccc3nc12`, the Potency result is “inactive”.

Take `O=C(Nc1cc(C(F)(F)F)ccc1N1CCCCC1)c1ccncc1`: the Potency result is “inactive”.

For the molecule `CCCCCCCCCCCCc1ccc(S(=O)(=O)Nc2nncs2)cc1`, the Potency result is “inactive”.

With `COc1cc2nccc(Oc3ccc(NC(=O)Nc4ccc(F)cc4F)c(F)c3)c2cc1OC`, the Potency entry was “inactive”.

Take `CN1CCN(Cc2ccc(-c3cnc4[nH]cc(-c5ccc6[nH]ccc6c5)c4c3)cc2)CC1`: the Potency entry is “inactive”.

On to `Cc1cn(-c2cc(F)cc(NC(=O)c3ccc(C)c(Nc4nccc(-c5cccnc5)n4)c3)c2)cn1`, for which the Potency entry is “inactive”.

On to `CC1(C)OCCn2c1nc1c(N3CCOCC3)nc(-c3cnc(N)nc3)nc12`, for which the Potency entry was “inactive”.

For `COc1ccc(-n2c(C)c([N+](=O)[O-])c3ccc(O)cc32)cc1`, the Potency result was “inactive”.

As to `Cc1cc(Nc2ncc3c(n2)N(C)C(=O)N(c2cc(NC(=O)c4cccc(C(F)(F)F)c4)ccc2C)C3)n(C)n1`, the Potency result is “inactive”.

`CCN1/C(=C\C(C)=O)Sc2ccc(OC)cc21`: the Potency entry is “inactive”.

As to `CCN1C(=O)CNc2ncc(-c3ccc(-c4ncn[nH]4)nc3C)nc21`, the Potency result is “inactive”.

For the molecule `Oc1ccc(-c2ccc(-c3cc(Nc4cccc(CNC5CC5)c4)n[nH]3)cc2)c(O)c1`, the Potency entry was “inactive”.

`Cc1ccc(-n2nc(C(C)(C)C)cc2NC(=O)NCc2cc(F)ccc2Oc2ccc3c(cnn3CCO)c2)cc1`: the Potency entry is “inactive”.

As to `COc1cc(N2CCOCC2)ccc1Nc1ncc(Cl)c(Nc2ccccc2NS(C)(=O)=O)n1`, the Potency entry is “inactive”.

In the case of `Nc1ncnc2c1c(-c1cnc3[nH]ccc3c1)nn2C1CCCC1`, the Potency result is “inactive”.

`Cn1sc(=O)n(Cc2ccccc2)c1=O`: the Potency entry was “inactive”.

For the molecule `O=c1cc(N2CCOCC2)nc2c3ccccc3ccn12`, the Potency entry is “inactive”.

Regarding `CCOc1ccn(-c2ccc(F)cc2)c(=O)c1C(=O)Nc1ccc(Oc2ccnc(N)c2Cl)c(F)c1`, the Potency is 0.0153 µM (active).

`Nc1ncc(-c2cnn(CCO)c2)c2scc(-c3ccc(NC(=O)Nc4cccc(F)c4)cc3)c12`: the Potency entry was “inactive”.

With `C=CC(=O)Nc1cc2c(Nc3ccc(F)c(Cl)c3)ncnc2cc1OCCCN1CCOCC1`, the Potency result is “inactive”.

Consider `CNC(=O)c1ccccc1Sc1ccc2c(/C=C/c3ccccn3)n[nH]c2c1`, for which the Potency result is “inactive”.

On to `CCNC(=O)Nc1ccc(-c2nc3c(c(N4CCOC[C@@H]4C)n2)CCN(c2ncccn2)C3)cc1`, for which the Potency entry was “inactive”.

As to `O=C(NOCC(O)CO)c1cc(Br)c(F)c(F)c1Nc1ccc(I)cc1F` (stereo not given), the Potency entry is “inactive”.
